These results are taken from the supplement of paper PMC12494721.

Structures are written as SMILES. Counter-ions that a name gives are not always drawn.

In this assay the test system is Escherichia coli IAI1. The assay is described as follows: fold change of Putrescine concentration vs plate DMSO controls (fold change (ratio)); higher = more amine produced, active = hit call of the paper (significant change in both replicates, either direction). Particulars: incubation time: 27 h, anaerobic, 37 °C. An outline of the steps:
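Each value is the fold change relative to DMSO-only wells on the same plate. Four gut bacterial strains were grown anaerobically in mGAM at 37 °C for 27 h in 80 µL wells, starting at OD 0.1 before a 1:1 dilution, with compounds at 20 µM final (sweeteners 50 µM). Whole cultures were extracted with cold acetonitrile/methanol containing 0.1% formic acid, centrifuged, and amines were quantified by LC–triple-quadrupole MS (dynamic MRM) against external calibration curves with within-batch drift correction. Values are means of 2 biological replicates.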
On to `CN[C@H](CC(C)C)C(=O)N[C@H]1C(=O)N[C@@H](CC(N)=O)C(=O)N[C@H]2C(=O)N[C@H]3C(=O)N[C@H](C(=O)N[C@H](C(=O)O)c4cc(O)cc(O)c4-c4cc3ccc4O)[C@H](O)c3ccc(c(Cl)c3)Oc3cc2cc(c3O[C@@H]2O[C@H](CO)[C@@H](O)[C@H](O)[C@H]2O[C@H]2C[C@](C)(N)[C@H](O)[C@H](C)O2)Oc2ccc(cc2Cl)[C@H]1O` [Vancomycin hydrochloride] (20 µM), for which the “fold change of Putrescine concentration” value is 1.01 (inactive).

Take `OC[C@H]1OC(O)[C@H](O)[C@H](O)[C@@H]1O` (stereo partly drawn) [D-allose] (50 µM): the “fold change of Putrescine concentration” value was 1 (inactive).

Regarding `COC1=CC(=O)C[C@@H](C)[C@]12Oc1c(Cl)c(OC)cc(OC)c1C2=O` [Griseofulvin] (20 µM), the “fold change of Putrescine concentration” value was 1.01 (inactive).

Consider `CN1CCN(CCCN2c3ccccc3Sc3ccc(C(F)(F)F)cc32)CC1` [Trifluoperazine dihydrochloride] (20 µM), for which the “fold change of Putrescine concentration” value is 1.04 (inactive).

Regarding `CCCN(CCC)S(=O)(=O)c1ccc(C(=O)O)cc1` [Probenecid] (20 µM), the “fold change of Putrescine concentration” value was 0.984 (inactive).

As to `C#C[C@]1(O)CC[C@H]2[C@@H]3CCC4=CC(=O)CC[C@@H]4[C@H]3CC[C@@]21C` [Norethindrone] (20 µM), the “fold change of Putrescine concentration” value was 0.962 (inactive).

In the case of `NC(=O)c1ncn([C@@H]2O[C@H](CO)[C@@H](O)[C@H]2O)n1` [Ribavirin] (20 µM), the “fold change of Putrescine concentration” value was 0.781 (inactive).

On to `Cc1c(O)cccc1C(=O)N[C@@H](CSc1ccccc1)[C@H](O)CN1C[C@H]2CCCC[C@H]2C[C@H]1C(=O)NC(C)(C)C` [Nelfinavir mesylate] (20 µM), for which the “fold change of Putrescine concentration” value was 1.05 (inactive).

On to `CC1(C)S[C@@H]2[C@H](NC(=O)Cc3ccccc3)C(=O)N2[C@H]1C(=O)O` [Benzylpenicillin sodium] (20 µM), for which the “fold change of Putrescine concentration” value is 1.09 (inactive).

As for `COC(=O)Nc1nc2cc([S+]([O-])c3ccccc3)ccc2[nH]1` (stereo not given) [Oxfendazole] (20 µM), the “fold change of Putrescine concentration” value was 0.99 (inactive).

In the case of `CCCc1nc(C)c2c(=O)nc(-c3cc(S(=O)(=O)N4CCN(CC)CC4)ccc3OCC)[nH]n12` [Vardenafil] (20 µM), the “fold change of Putrescine concentration” value was 1.01 (inactive).

On to `NS(=O)(=O)c1cc(C(=O)O)cc(N2CCCC2)c1Oc1ccccc1` [Piretanide] (20 µM), for which the “fold change of Putrescine concentration” value is 0.974 (inactive).

With `C[C@H]1C[C@@H]2[C@H]([C@@H](O)C[C@@]3(C)[C@H]2CC[C@]3(O)C(=O)CO)[C@@]2(C)C=CC(=O)C=C12` [Methylprednisolone, 6-alpha] (20 µM), the “fold change of Putrescine concentration” value was 0.991 (inactive).

Take `Oc1ccc2ccccc2c1N=Nc1ccccc1` [Sudan I (1-phenylazo-2-hydroxynaphthalene)] (20 µM): the “fold change of Putrescine concentration” value was 0.952 (inactive).

For `CC(=O)OCC(=O)[C@@]1(O)CC[C@H]2[C@@H]3CCC4=CC(=O)CC[C@]4(C)[C@H]3[C@@H](O)C[C@@]21C` [Cortisol acetate] (20 µM), the “fold change of Putrescine concentration” value was 0.987 (inactive).

As to `CCN(CC)CCNc1ccc(CO)c2sc3ccccc3c(=O)c12` [Hycanthone] (20 µM), the “fold change of Putrescine concentration” value was 1.01 (inactive).

With `CC(=O)NC[C@H]1CN(c2ccc(N3CCOCC3)c(F)c2)C(=O)O1` [Linezolid] (20 µM), the “fold change of Putrescine concentration” value was 0.59 (active).

As to `NNC(=O)c1ccncc1` [Isoniazid] (20 µM), the “fold change of Putrescine concentration” value is 1.03 (inactive).

`O=C(NCCO[N+](=O)[O-])c1cccnc1` [Nicorandil] (20 µM): the “fold change of Putrescine concentration” value was 1.05 (inactive).

Turning to `CC(=O)[C@H]1CC[C@H]2[C@@H]3CC=C4C[C@@H](O)CC[C@]4(C)[C@H]3CC[C@]12C` [Pregnenolone] (20 µM), the “fold change of Putrescine concentration” value is 1.03 (inactive).

Regarding `OC[C@@H](O)[C@@H](O)[C@H](O)[C@H](O)CO` [Mannitol] (50 µM), the “fold change of Putrescine concentration” value was 0.919 (inactive).

Take `CC[C@@]1(O)C(=O)OCc2c1cc1n(c2=O)Cc2cc3c(CN(C)C)c(O)ccc3nc2-1` [Topotecan] (20 µM): the “fold change of Putrescine concentration” value is 1.01 (inactive).

For `CCCCc1ncc(/C=C(\Cc2cccs2)C(=O)O)n1Cc1ccc(C(=O)O)cc1` [Eprosartan mesylate] (20 µM), the “fold change of Putrescine concentration” value is 0.975 (inactive).

For `CCN(CC)CC(=O)Nc1c(C)cccc1C` [Lidocaine hydrochloride] (20 µM), the “fold change of Putrescine concentration” value is 0.95 (inactive).

On to `CC(C)c1nc(CN(C)C(=O)N[C@H](C(=O)N[C@@H](Cc2ccccc2)C[C@H](O)[C@H](Cc2ccccc2)NC(=O)OCc2cncs2)C(C)C)cs1` [Ritonavir] (20 µM), for which the “fold change of Putrescine concentration” value is 0.943 (inactive).
